Measured values from PubChem BioAssay (NCATS).
“And” between values parts separate entries of the source, which are not always exact repeats. Equal entries are not always repeated. Records with an inconclusive call do not appear. The source made the active and inactive calls. Unless noted, calls follow the shape of the dose curve; as a rule, active = well fitted curve in the direction sought with a large enough effect; inconclusive = small, poorly fitted or top-dose-only effect, or another doubt; inactive = no such curve, though single readings can be large; an effect the other way counts as inactive or inconclusive.

Tests used:
[1] = biological target: Cellular tumor antigen p53 (Homo sapiens) (UniProt P04637); experiment: Primary qHTS for small molecule compounds that upregulate eGFP-tagged delta133p53alpha (in N-terminal) cells. (AID 2060322); details: NCI-H358 eGFP-delta133p53alpha fluorescence, 24 h; activation: stronger effect = higher value;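 also: cells pre-induced with doxycycline then dosed without doxycycline; 0% = DMSO vehicle and 100% = reference activator; nearly all actives have a fitted effect of over 75% in size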
How it was run: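 NCI-H358 cells pre-induced 24 h with 10 ng/ml doxycycline for eGFP-delta133p53alpha, plated dox-free and exposed 24 h at 37C to titrated compounds. Fixed, Hoechst-stained; gated GFP peak intensity by laser scanning cytometry, normalized to DMSO (0%) and 57.5 uM 5-azacytidine (100%).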

[2] = biological target: Cellular tumor antigen p53 (Homo sapiens) (UniProt P04637); experiment: Primary qHTS for small molecule compounds that upregulate eGFP-tagged delta133p53alpha (in C-terminal) cells. (AID 2060324); details: NCI-H358 delta133p53alpha-eGFP (C-terminal tag), GFP fluorescence imaging, 24 h; series mostly up to 57.5 µM;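 also: 0% = DMSO wells and 100% = 57.5 µM 5-azacytidine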
How it was run: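 Doxycycline (100 ng/ml, 24 h) first induced the eGFP fusion in NCI-H358 C-terminal-tag cells. Washed-out cells then received titrated compounds for 24 h at 37 °C before paraformaldehyde fixation, Hoechst staining and cytometric GFP quantification.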

[3] = biological target: Aldehyde dehydrogenase, mitochondrial (Homo sapiens) (UniProt P05091); experiment: qHTS for Inhibitors of the Aldehyde Dehydrogenase Family (ALDH2) Validation screens (AID 2061302; active = well fitted inhibition curve with a large enough effect; title and protocol of this record describe different tests;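 also: plate controls were DMSO vehicle for no effect and maximal DPI positive control response for full effect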); details: ALDH inhibition qHTS; series mostly up to 42.6 µM
[4] = biological target: Retinaldehyde dehydrogenase 3 (Homo sapiens) (UniProt P47895); experiment: qHTS for Inhibitors of the Aldehyde Dehydrogenase Family (ALDH1A3) Validation screen (AID 2061312); details: ALDH1A3 enzyme inhibition qHTS validation, fluorescence; series mostly up to 84.7 µM; also: % is scaled to controls: 0 for no effect and ±100 for the full control effect; nearly all actives have a fitted effect of over 45% in size

Cellular tumor antigen p53 (Homo sapiens), sequence (P04637 whole entry, looked up, the tested form may be a part): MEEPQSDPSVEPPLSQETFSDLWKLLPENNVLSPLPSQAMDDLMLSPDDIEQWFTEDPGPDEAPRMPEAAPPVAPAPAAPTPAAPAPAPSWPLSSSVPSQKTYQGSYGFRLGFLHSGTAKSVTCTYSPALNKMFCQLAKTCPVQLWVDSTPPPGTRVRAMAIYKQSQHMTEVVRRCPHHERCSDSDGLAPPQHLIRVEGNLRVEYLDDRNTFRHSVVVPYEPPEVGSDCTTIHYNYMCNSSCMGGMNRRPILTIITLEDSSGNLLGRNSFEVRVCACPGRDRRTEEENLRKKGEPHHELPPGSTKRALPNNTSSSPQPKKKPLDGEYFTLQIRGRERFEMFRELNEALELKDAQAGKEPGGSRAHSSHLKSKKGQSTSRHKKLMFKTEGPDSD

COc1ccc2c(c1)CCC1C2CC[C@@]2(C)C1CC[C@@H]2NCCCCCCN1C(=O)CCC1=O (stereo not given in full)
inactive: activation [1] 10.7% | Potency [2] | Potency [3] | Potency [4]

CCCc1c(-c2ccc(O)cc2)nn(-c2ccc(O)cc2)c1-c1ccc(O)cc1
inactive: activation [1] -36.4% | Potency [2] | Potency [3] | Potency [4]

CC(C)(C)[C@]1(O)CCN2C[C@H]3c4ccccc4CCc4cccc(c43)[C@@H]2C1
inactive: activation [1] -52.3% and -59.2% | Potency [2] | Potency [3] | Potency [4]

NC(N)=N[C@@H](CCC(=O)O)C(=O)O
inactive: activation [1] -4.46% | Potency [2] | Potency [3] | Potency [4]

CN(C)CCCN1c2ccccc2CCc2ccccc21
inactive: activation [1] -0.565% and -9% | Potency [2] | Potency [3] | Potency [4]

CCCCCN(CCCCC)C(=O)C(CCC(=O)O)NC(=O)c1ccc(Cl)c(Cl)c1 (stereo not given)
inactive: activation [1] 13% and -3% | Potency [2] | Potency [3] | Potency [4]

[Li+]
inactive: activation [1] -7.03% | Potency [2] | Potency [3] | Potency [4]

OCCN1CCN(CCCN2c3ccccc3Sc3ccc(Cl)cc32)CC1
inactive: activation [1] -6.69% and -35.6% | Potency [2] | Potency [3] | Potency [4]

CCc1ccc2c(-c3cccc(Cl)c3)nc(=O)n(CC)c2n1
inactive: activation [1] -40.5% | Potency [2] | Potency [3] | Potency [4]

O=C(O)CCCCCCCC(=O)O
inactive: activation [1] 17.5% and -5.1% | Potency [2] | Potency [3] | Potency [4]

NC(N)=NCc1cccc(I)c1
inactive: activation [1] -18.3% | Potency [2] | Potency [3] | Potency [4]

CC(=O)NNC(=O)N1Cc2ccccc2Oc2ccc(Cl)cc21
inactive: activation [1] -0.739% | Potency [2] | Potency [3] | Potency [4]

NCCSSCCN
inactive: activation [1] 43.3% | Potency [2] | Potency [3] | Potency [4]

CC(C(=O)O)c1ccc(CC2CCCC2=O)cc1 (stereo not given)
inactive: activation [1] -10% and 11.7% | Potency [2] | Potency [3] | Potency [4]

Nc1ncnc2c1nc(Br)n2C1OC2COP(=O)(O)O[C@@H]2C1O (stereo not given in full)
inactive: activation [1] -6.56% | Potency [2] | Potency [3] | Potency [4]

C[C@H](O)C(=O)C1=Nc2c(nc(N)[nH]c2=O)NC1
inactive: activation [1] -8.4% | Potency [2] | Potency [3] | Potency [4]

CN1C(=O)CC[C@H]1c1cccnc1
inactive: activation [1] -11.7% and 28% | Potency [2] | Potency [3] | Potency [4]

C[C@]12C[C@H](O)[C@H]3[C@@H](CCC4=CC(=O)CC[C@@]43C)[C@@H]1CC[C@@H]2C(=O)CO
inactive: activation [1] -5.02% and -5.37% | Potency [2] | Potency [3] | Potency [4]

NCCNS(=O)(=O)c1cccc2c(Cl)cccc12
inactive: activation [1] -38% | Potency [2] | Potency [3] | Potency [4]

C[C@]12CC[C@@H]3c4ccc(O)cc4CC[C@H]3[C@@H]1CCC2=O
inactive: activation [1] 11.7% | Potency [2] | Potency [3] | Potency [4]

O=C(CCCCCN1CCN(c2ccccc2-c2ccccc2)CC1)NC1CCCc2ccccc21 (stereo not given)
inactive: activation [1] -20.9% | Potency [2] | Potency [3] | Potency [4]

NC(N)=NC(=O)Cc1c(Cl)cccc1Cl
inactive: activation [1] -18.6% and -5.21% | Potency [2] | Potency [3] | Potency [4]

C[N+](C)(C)CC=O
inactive: activation [1] -21.7% | Potency [2] | Potency [3] | Potency [4]

NC(CCCP(=O)(O)O)C(=O)O (stereo not given)
inactive: activation [1] 34.5% | Potency [2] | Potency [3] | Potency [4]

CNCCC(Oc1ccccc1OC)c1ccccc1 (stereo not given)
inactive: activation [1] -3.68% | Potency [2] | Potency [3] | Potency [4]

CNCCC(Oc1ccccc1C)c1ccccc1 (stereo not given)
inactive: activation [1] -12.7% | Potency [2] | Potency [3] | Potency [4]

CC(/C=C/c1cccc(Oc2ccc(F)cc2)c1)N(O)C(N)=O (stereo not given)
inactive: activation [1] -36% | Potency [2] | Potency [3] | Potency [4]

CCCCNc1ccc(C(=O)OCCN(C)C)cc1
inactive: activation [1] -9.6% and 10.7% | Potency [2] | Potency [3] | Potency [4]

OC(CN1CCC(Cc2ccc(F)cc2)CC1)c1ccc(Cl)cc1 (stereo not given)
inactive: activation [1] 5.08% and 40.7% | Potency [2] | Potency [3] | Potency [4]

C[N+]1(C)CCC(OC(=O)C(c2ccccc2)c2ccccc2)CC1
inactive: activation [1] -16.4% | Potency [2] | Potency [3] | Potency [4]

CNCCc1cnc(CCC(c2ccccc2)c2ccccc2)[nH]1
inactive: activation [1] -38.1% | Potency [2] | Potency [3] | Potency [4]

CC1CNCCN1S(=O)(=O)c1cccc2cnccc12 (stereo not given)
inactive: activation [1] -28.4% | Potency [2] | Potency [3] | Potency [4]

Nc1ccc(S(=O)(=O)Nc2ccnn2-c2ccccc2)cc1
inactive: activation [1] 12.6% and 48.1% and -20.4% | Potency [2] | Potency [3] | Potency [4]

CSc1nc(N)c2ncn([C@@H]3O[C@H](COP(=O)(O)OP(=O)(O)O)C(O)[C@H]3O)c2n1 (stereo not given in full)
inactive: activation [1] -2.39% | Potency [2] | Potency [3] | Potency [4]

Fc1cccc(/C=N/N=C/c2cccc(F)c2)c1
inactive: activation [1] -12.5% | Potency [2] | Potency [3] | Potency [4]

CC(=O)N[C@@H](Cc1c[nH]c2ccccc12)C(=O)OCc1cc(C(F)(F)F)cc(C(F)(F)F)c1
inactive: activation [1] -29.2% | Potency [2] | Potency [3] | Potency [4]

O=C(CCNNC(=O)c1ccncc1)NCc1ccccc1
inactive: activation [1] -11.9% and -31.2% | Potency [2] | Potency [3] | Potency [4]

O=c1[nH]ccc2c(O)cccc12
inactive: activation [1] -33.7% | Potency [2] | Potency [3] | Potency [4]

COc1ccc(C(=O)NCc2cccnc2)cc1C(=O)NCc1cccnc1
inactive: activation [1] -12.6% | Potency [2] | Potency [3] | Potency [4]

Oc1cc(O)c2c(c1)O[C@H](c1ccc(O)c(O)c1)[C@@H](O)C2
inactive: activation [1] -7.14% | Potency [2] | Potency [3] | Potency [4]

COc1cc(OC)cc(-c2cc3cnc(N)nc3nc2NC(=O)NC(C)(C)C)c1
inactive: activation [1] 5.06% | Potency [2] | Potency [3] | Potency [4]

CCCn1c(=O)c2[nH]c(C3CCCC3)nc2n(CCC)c1=O
inactive: activation [1] -35.5% | Potency [2] | Potency [3] | Potency [4]

CC1OC1P(=O)(O)O (stereo not given)
inactive: activation [1] 13.6% | Potency [2] | Potency [3] | Potency [4]

CNc1ncnc2c1ncn2[C@H]1C[C@H](OP(=O)(O)O)[C@@H](COP(=O)(O)O)O1
inactive: activation [1] 3.4% | Potency [2] | Potency [3] | Potency [4]

CC(=O)O[C@H]1Cc2ccccc2N(C(N)=O)c2ccccc21
inactive: activation [1] 5.86% | Potency [2] | Potency [3] | Potency [4]

COc1ccc(-c2ccc(N)[n+](CCCC(=O)O)n2)cc1
inactive: activation [1] -20% | Potency [2] | Potency [3] | Potency [4]

COc1cccc(OC)c1OCCNCC1COc2ccccc2O1 (stereo not given)
inactive: activation [1] 7.71% | Potency [2] | Potency [3] | Potency [4]

NC[C@@H]1O[C@H](c2ccccc2)Cc2c1ccc(O)c2O
inactive: activation [1] 5.43% | Potency [2] | Potency [3] | Potency [4]

Nc1ccc(N2C(=O)c3ccccc3C2=O)c(Cl)c1
inactive: activation [1] -1.82% | Potency [2] | Potency [3] | Potency [4]

O=C(O)CC1CCCc2ccccc2C1O (stereo not given)
inactive: activation [1] 5.92% | Potency [2] | Potency [3] | Potency [4]

C[C@H]1CC2C3CCC4=CC(=O)C=C[C@]4(C)[C@@]3(Cl)[C@@H](O)C[C@]2(C)[C@@]1(O)C(=O)CO (stereo not given in full)
inactive: activation [1] -21.3% | Potency [2] | Potency [3] | Potency [4]

O=C(O)c1cc([N+](=O)[O-])ccc1NCCCc1ccccc1
inactive: activation [1] -7.19% | Potency [2] | Potency [3] | Potency [4]

CNC(=O)c1cc2c(cn1)[nH]c1ccccc12
inactive: activation [1] 11.5% | Potency [2] | Potency [3] | Potency [4]

CC(C)NCC(O)COc1ccc(CC(N)=O)cc1 (stereo not given)
inactive: activation [1] -17.7% | Potency [2] | Potency [3] | Potency [4]

CC(N)(C(=O)O)c1ccc(C(=O)O)cc1 (stereo not given)
inactive: activation [1] 7.46% | Potency [2] | Potency [3] | Potency [4]

O=C(O)CCC/C=C\C[C@@H]1[C@@H](/C=C/[C@H](O)C2Cc3ccccc3C2)[C@@H](F)C[C@@H]1O
inactive: activation [1] -5.22% | Potency [2] | Potency [3] | Potency [4]

CN(C)C(=O)Oc1cccc([N+](C)(C)C)c1
inactive: activation [1] -10.7% and -13.7% | Potency [2] | Potency [3] | Potency [4]

N[C@@H](Cc1ccc(O)c(I)c1)C(=O)O
inactive: activation [1] -4.51% | Potency [2] | Potency [3] | Potency [4]

Nc1ccn([C@H]2CC[C@@H](CO)O2)c(=O)n1
inactive: activation [1] 32.8% and -1.67% and -29% | Potency [2] | Potency [3] | Potency [4]

N[C@@H](CCCC(=O)O)C(=O)O
inactive: activation [1] -8.81% | Potency [2] | Potency [3] | Potency [4]

NC(N)=N/N=C/c1c(Cl)cccc1Cl
inactive: activation [1] 35% | Potency [2] | Potency [3] | Potency [4]

CC[C@H]1OC(=O)[C@H](C)C(O[C@H]2C[C@@](C)(OC)[C@@H](O)[C@H](C)O2)[C@H](C)[C@@H](OC2O[C@H](C)C[C@H](N(C)C)[C@H]2O)[C@](C)(O)C[C@@H](C)CN(C)[C@H](C)[C@@H](O)[C@]1(C)O (stereo not given in full)
inactive: activation [1] -28.2% | Potency [2] | Potency [3] | Potency [4]

CSc1nc(N)c2ncn([C@@H]3O[C@H](COP(=O)(O)OP(=O)(O)OP(=O)(O)O)[C@@H](O)[C@H]3O)c2n1
inactive: activation [1] 7.61% | Potency [2] | Potency [3] | Potency [4]

CCCOc1ccccc1-c1nc2n[nH]nc2c(=O)[nH]1
inactive: activation [1] -19.5% | Potency [2] | Potency [3] | Potency [4]

CC(=O)OC(C)C[N+](C)(C)C (stereo not given)
inactive: activation [1] 10.7% and 1.73% | Potency [2] | Potency [3] | Potency [4]
